Drawing on PubChem BioAssay AID2314 (National Center for Advancing Translational Sciences (NCATS), 2010), this text covers max response for 60 molecules.

Each structure is given as a SMILES string. The campaign covered roughly 300,000 compounds. About 37,000 (12%) were called active. This is one part of a sample in which actives are shown more often than they occur. No stated cut-off is given here; in the data, active means max response mostly above about 13% (no sharp cut-off); inactive means mostly below about 14%.

A short description of the experiment: Cycloheximide Counterscreen for Small Molecule Inhibitors of Shiga Toxin. Further: read at 38.3 µM for the half of the compounds with a filed dose; 0% is about no effect. The conditions noted are these: cell reporter, cycloheximide protein synthesis inhibition counterscreen; stronger effect = higher value. For orientation: Counterscreens check selectivity or assay interference.
Take `COC(=O)CCc1sc(Nc2ccc(Br)cc2)nc1-c1ccc(OC)cc1`: the max response is 11.1% (inactive).

On to `Cc1cccc(NC(=O)CSc2nc3[nH]ncc3c(=O)[nH]2)c1`, for which the max response is 6.25% (inactive).

For `Cc1ccccc1NC(=O)c1ccccc1`, the max response is 15.4% (active).

In the case of `COc1cc(C(=S)N2CCOCC2)cc(OC)c1OC(=O)c1ccc([N+](=O)[O-])cc1[N+](=O)[O-]`, the max response was 3.8% (inactive).

In the case of `O=C(COc1ccc(Cl)cc1)NCCSc1ccccc1`, the max response is -2.45% (inactive).

In the case of `O=C(CCc1ccccc1)NNC(=O)c1ccc(Br)cc1`, the max response is 5.92% (inactive).

Consider `COc1ccccc1NC(=O)c1ccc(C)s1`, for which the max response is 64% (active).

Turning to `COc1ccc(C2=NN(C(=O)c3ccccc3C(=O)O)C(c3ccccc3O)C2)cc1` (stereo not given), the max response was 40.6% (active).

In the case of `O=C(O)/C=C/c1cn(-c2ccccc2)nc1-c1cccs1`, the max response was 20.8% (active).

On to `CCOc1ccc(/C=N/OCC(=O)NCc2cccs2)cc1`, for which the max response was -5.69% (inactive).

Regarding `CN1CCN(NC(=O)Nc2ccc(Br)cc2)CC1`, the max response is 24.2% (active).

Turning to `CS(=O)(=O)c1ccccc1C(=O)Nc1ccc2sccc2c1`, the max response is 1.56% (inactive).

Turning to `CN1CCN(c2ccc(S(=O)(=O)N3CCCCC3)cc2NC(=O)Cc2ccccc2F)CC1`, the max response was 0.822% (inactive).

In the case of `COc1ccc(C2CC(c3ccccc3)=NN2C(=O)CSc2nccc(=O)[nH]2)cc1` (stereo not given), the max response was 40% (active).

Regarding `Cc1[nH]c(C)c(S(=O)(=O)N2CCN(c3cccc(C(F)(F)F)c3)CC2)c1C(=O)N1CCCC1`, the max response is -5.38% (inactive).

For `C=CCNC(=S)N1CCN(CCN=Cc2c(C)[nH]n(-c3ccc([N+](=O)[O-])cc3)c2=O)CC1`, the max response is -1.17% (inactive).

With `O=C(NC1CCCC1)C1CCN(C(=O)Nc2cccc(Cl)c2)CC1`, the max response is -1.38% (inactive).

As to `C=CCNC(=S)/N=c1/ccccn1Cc1ccccc1`, the max response was 1.08% (inactive).

With `Cc1nn(Cc2ccc(Cl)cc2)c(Cl)c1/C=N/NC(=O)CNc1ccccc1F`, the max response is -0.244% (inactive).

For the molecule `CCOC(=O)N1CCN(Cc2nnc(-c3ccccc3Cl)o2)CC1`, the max response is -1.64% (inactive).

With `Cc1ccccc1C(=O)N1CCN(c2ccc(NC(=O)c3cccs3)cc2)CC1`, the max response was -1.82% (inactive).

Regarding `COCCCNc1nc2ccccc2nc1NS(=O)(=O)c1ccc(F)cc1`, the max response is -1.37% (inactive).

As to `COCCn1c(SCC(=O)c2[nH]c(C)c(C(C)=O)c2C)nc2ccccc2c1=O`, the max response was -3.66% (inactive).

As for `CCOC(=O)C1(CCOc2ccccc2)CCN(C(=O)c2cncs2)CC1`, the max response is 1.41% (inactive).

Regarding `O=C(C(Cc1ccccc1)n1cccc1)N1CCN(C2CCCCC2)CC1` (stereo not given), the max response was -4.26% (inactive).

Take `COc1ccc2[nH]c(=O)c(CNc3ccc(C)c(C)c3)cc2c1`: the max response is 15% (active).

In the case of `Cc1ccc(C(=O)Nc2ccc(NC(=O)c3cccs3)cc2)c(C)c1`, the max response is 3.31% (inactive).

As for `COc1ccccc1N1CCC(N2CCN(CC(C)(C)C)C(CCO)C2)CC1` (stereo not given), the max response is 1.35% (inactive).

Turning to `O=C(Nc1ccccc1[N+](=O)[O-])C1C(c2ccccc2)=C1c1ccccc1`, the max response was -1.97% (inactive).

With `COc1ccc(S(=O)(=O)N2CCOCC2)cc1C(=O)NC1CCCCC1`, the max response was -2.56% (inactive).

Regarding `c1cnc(N2CCN(c3ccc4ccccc4n3)CC2)nc1`, the max response is 53% (active).

For the molecule `CCOC(=O)C1C(c2ccc(OC)c(OC)c2)c2c([nH][nH]c2=O)CC1(C)O` (stereo not given), the max response was -1.55% (inactive).

For the molecule `CC(C)NC(=O)COCc1cc(-c2ccc3c(c2)OCO3)on1`, the max response is 34.6% (active).

Consider `O=C(Nc1cccc(NC(=O)c2cccc(F)c2)c1)c1ccccc1`, for which the max response is 9.34% (inactive).

As to `CC(C)(C)c1csc(NC2=NS(=O)(=O)c3ccccc32)n1`, the max response is 26.2% (active).

On to `COc1ccccc1OCCOc1ccc(/C=N/n2cnnc2)cc1`, for which the max response is -5.27% (inactive).

As for `Cc1cccc(C)c1NC(=O)N1CC(C)OC(C)C1` (stereo not given), the max response was -0.915% (inactive).

For `O=C(c1cc(Cl)cc(Cl)c1)N1CCC(=O)N(C(COCc2ccccc2)Cc2ccccc2)CC1` (stereo not given), the max response was -1.19% (inactive).

For the molecule `Cn1cc(CCC(=O)N2CCCC(C(=O)c3ccc(C(C)(C)C)cc3)C2)cn1` (stereo not given), the max response was 7.09% (inactive).

Consider `O=S(=O)(NC1CC1)c1ccc2c3c(cccc13)CC2`, for which the max response is -1.96% (inactive).

On to `CCc1ccccc1NC(=O)CN(C)S(=O)(=O)c1ccc2c(c1)c(=O)n(C)c(=O)n2C`, for which the max response was -5.59% (inactive).

`CC(C)C(NS(=O)(=O)c1cccs1)C(=O)Nc1nc(C(C)(C)C)cs1` (stereo not given): the max response is -2.46% (inactive).

`COc1cc(NC(=O)C2=CC(c3ccco3)=NS(=O)(=O)N2C)cc(OC)c1OC`: the max response was 2.06% (inactive).

For `O=C(NC1CCCC1)C(=O)c1c[nH]c2ccccc12`, the max response is 49.1% (active).

With `CCOC(=O)c1sc(=NC(=O)c2ccc(Br)cc2)n(C)c1C`, the max response was 7.25% (inactive).

Regarding `COc1cc(NC(=S)N2CCCC(C)C2)c(OC)cc1Cl` (stereo not given), the max response was 17.5% (active).

With `Cc1ccc(C)c(N2CCN(C(=O)CCCn3c(=O)c4cccn4c4cccnc43)CC2)c1`, the max response is -1.51% (inactive).

Consider `CC(Sc1nnnn1C1CCCCC1)C(=O)O` (stereo not given), for which the max response was 5.78% (inactive).

In the case of `CCOc1ccc(C(=O)COC(=O)c2ccc(-n3cnnn3)cc2)cc1`, the max response was 1.17% (inactive).

Regarding `CCOCCCN(C)C1CCN(C(=O)c2oc3ccccc3c2NC(=O)Cc2cccc([N+](=O)[O-])c2)CC1`, the max response is -8.08% (inactive).

As for `COc1cc2c(cc1OC)C(C(=O)NCc1ccco1)C1c3ccccc3CCN1C2=O` (stereo not given), the max response is -2.13% (inactive).

On to `O=C(NC(=S)Nc1cccc2c(O)cccc12)c1cccc(Br)c1`, for which the max response is -1.87% (inactive).

On to `Cc1ccc2[nH]c3c(=O)n(CC(=O)NCCc4ccc(Cl)cc4)ncc3c2c1`, for which the max response was 4.22% (inactive).

For `COC(=O)c1ccc(CNC(=O)C2CCC(=O)N(Cc3cccc(F)c3)C2)cc1` (stereo not given), the max response is 0.912% (inactive).

For the molecule `COc1ccc(Oc2c(Cl)cnn(-c3ccccc3)c2=O)cc1`, the max response is -1.92% (inactive).

For `N#CC1=C(N)Oc2c(sc3ccccc23)C1c1ccco1` (stereo not given), the max response was 28.9% (active).

Regarding `COc1ccc(Cc2nnc(NC(=O)c3cc(OC)c(OC)c(OC)c3)s2)cc1OC`, the max response is -3.75% (inactive).

For the molecule `CC(C)Oc1ccc(CC(=O)NNC(=S)Nc2ccc(Br)cc2)cc1`, the max response was -3.17% (inactive).

Turning to `COC(=O)c1ccc(NC(=O)c2cc(Cl)ccc2OC)cc1`, the max response was 0.237% (inactive).

Take `O=C(Nc1cccc(-c2cscn2)c1)C1CCN(Cc2ccsc2)CC1`: the max response was -0.646% (inactive).
